Measurements from the supplement of paper PMC6555819.

Key:
Assay in all cases: PBM binding z-score (relative to random genomic background probes); higher = stronger binding; sequences stand for … in GC…GCGATTGACAGCGTAGAATGAAGG
[1] = tested on: PPARg:RXRa DBDmut IVT, anti-RXR (DBD mutation: RXRa K156A/R161A, NR concentration 270 nM, RXRa partner concentration 90 nM)
In short: (§1)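 Ligand-free nuclear receptor dimers were applied to custom Agilent 4×180K protein-binding microarrays whose double-stranded probes carried direct-repeat seeds, single-nucleotide variants, half-site ablations and random human genomic background sequences in 34-nt variable regions. Incubation lasted 1 h. Binding z-scores were computed against the random background probes from regression-normalized fluorescence.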

[2] = tested on: PPARg:RXRa IVT, anti-PPARg (NR concentration 270 nM, RXRa partner concentration 90 nM)
In short: as §1

[3] = tested on: PPARg DBDmut:RXRa IVT, anti-PPARg (DBD mutation: PPARg1 K132A/R137A, NR concentration 270 nM, RXRa partner concentration 90 nM)
In short: as §1

[4] = tested on: PPARg DBDmut IVT, anti-PPARg (DBD mutation: PPARg1 K132A/R137A, NR concentration 270 nM)
In short: as §1

[5] = tested on: PPARg homodimer (NR concentration 180 nM)
In short: as §1

[6] = tested on: PXR:RXRa (NR concentration 270 nM, RXRa partner concentration 90 nM)
In short: as §1

[7] = tested on: PXR homodimer (NR concentration 270 nM)
In short: as §1

[8] = tested on: RARa:RXR (NR concentration 270 nM, RXRa partner concentration 90 nM)
In short: as §1

[9] = tested on: RARa homodimer (NR concentration 270 nM)
In short: as §1

[10] = tested on: RARb:RXRa (NR concentration 270 nM, RXRa partner concentration 90 nM)
In short: as §1

[11] = tested on: RARb homodimer (NR concentration 270 nM)
In short: as §1

[12] = tested on: RARg:RXRa (NR concentration 270 nM, RXRa partner concentration 90 nM)
In short: as §1

[13] = tested on: RARg homodimer (NR concentration 270 nM)
In short: as §1

[14] = tested on: RXRa DBDmut IVT, anti-RXR (DBD mutation: RXRa K156A/R161A, NR concentration 90 nM)
In short: as §1

[15] = tested on: RXRa homodimer (NR concentration 180 nM)
In short: as §1

[16] = tested on: THRa:RXRa (NR concentration 90 nM, RXRa partner concentration 90 nM)
In short: as §1

[17] = tested on: THRa homodimer (NR concentration 90 nM)
In short: as §1

[18] = tested on: VDR homodimer (NR concentration 270 nM)
In short: as §1

Sequence	PBM binding z-score [1]	PBM binding z-score [2]	PBM binding z-score [3]	PBM binding z-score [4]	PBM binding z-score [5]	PBM binding z-score [6]	PBM binding z-score [7]	PBM binding z-score [8]	PBM binding z-score [9]	PBM binding z-score [10]	PBM binding z-score [11]	PBM binding z-score [12]	PBM binding z-score [13]	PBM binding z-score [14]	PBM binding z-score [15]	PBM binding z-score [16]	PBM binding z-score [17]	PBM binding z-score [18]
CCTACTGAGCCATCAGGTCATTGATATCAACGTT	1.16	1.31	0.489	-0.632	2.1	2.1	1.55	2.21	1.53	1.81	2.7	1.5	1.69	1.17	1.42	3.37	3.52	2.2
CATACTGGGCCACGAAAGGTCATTGATTCAGTGA	4.74	5.55	1.83	0.862	2.89	5.4	1.75	5.41	0.959	4.16	4.71	4.59	4.63	0.963	4.9	3.87	1.47	2.45
GGAACGAGGGCAAGGTTGATAGCATCTGTCGACG	3.31	3.93	0.295	-0.611	0.79	0.705	-0.0103	0.822	0.206	2.52	1.67	1.67	1.88	1.72	1.32	1.45	0.156	1.39
ATCTCTAGGTAAAGATCGTTCAGTGAATGCAAAT	2.03	1.66	1.31	0.707	0.555	-0.16	0.0441	0.0862	0.49	-0.0299	0.111	0.0557	0.231	-0.238	-0.178	0.22	-0.0507	0.139
TCTGCTAGGTCAGTTGGTCAGCTTACGAGCTGCC	2.73	3.32	0.732	-0.0451	-0.25	0.13	-0.847	0.661	-0.758	3.36	2.7	2.62	3.97	0.621	0.757	1.26	0.376	-0.597
ATGCCAAGGTGATCGTGAGGTCGTTGATACTAAC	0.413	1.05	0.0542	-0.951	0.442	2.75	1.03	2.28	-0.38	1.32	1.42	2.12	0.718	0.41	1.52	3.54	2.25	2.53
CCGACTGGGCCAAGGTTACCATAACGCACAGCCA	1.61	1.71	0.193	-0.788	0.313	0.153	-0.166	0.508	-0.101	0.98	0.94	0.614	0.453	-0.285	0.719	1.07	0.784	-0.176
ATCGAAAGGACGAGGTGAGTATAGAGAAAGGGAA	0.186	0.649	0.713	0.658	0.139	-0.25	0.286	0.04	0.504	1.31	0.703	0.958	1.48	-0.386	0.312	1.27	0.739	0.284
TATACAGGGTCAAAGGACAGAGTACGAATGTCGA	2.27	4.9	3.23	2.81	2.18	3.68	1.01	4.56	1.66	4.55	3.47	5.29	5.03	3.17	6.26	3.7	1.21	2.76
CATGCTAGGTCATGGTCAGCTAATCTACAGTATG	3.61	3.51	0.62	0.712	1.58	1.4	-0.662	2.58	0.163	3.92	3.06	3.95	4.67	1.74	3.06	2.87	1.06	0.15
ATCTCTAGATAAGACTCAGTTCAGTGAAGAACGC	-0.453	-0.237	-0.428	1.1	-0.287	0.428	0.883	-0.0778	0.631	-0.306	0.0113	-0.0447	0.323	0.327	-0.154	0.116	-0.107	1.02
ACTAGTTGGTCAGCTGAGGACACACACAATTCGG	0.766	1	0.592	0.377	0.0418	1.38	0.241	1.05	0.18	1.52	1.64	1.18	1.82	0.558	0.282	4.7	4.2	0.259
TTACCAATGTGAAAGGTCGTTGATGCACGCCTTG	0.0484	2.32	0.0698	0.235	1.33	2.76	0.663	3.27	0.219	1.74	1.76	1.76	0.967	0.906	3.08	1.44	0.0994	1.66
AGTCAAAGTTCACTAGGTAACGCAAGATTCAGCT	3.01	4.84	0.915	1.01	2.5	3.77	2.6	3.32	1.39	4.93	3.66	5.13	6.21	4.25	4.24	2.08	0.154	3.32
GATACAGGGTCAAGGCCAGAGCACGCGTATTGAT	2.49	4.08	0.585	0.0811	2.41	3.86	0.352	4.64	0.569	4.5	3.82	5.4	4.9	2.27	5.45	3.6	1.34	1.92
CCTATTAGTTGACCATAAGGGCAACCGTAGCTCG	0.583	0.704	0.408	0.82	1.76	0.746	0.617	0.869	1.7	1.66	1.93	1.09	1.25	0.707	0.63	1.92	1.29	0.902

Sequence	PBM binding z-score [1]	PBM binding z-score [2]	PBM binding z-score [3]	PBM binding z-score [4]	PBM binding z-score [5]	PBM binding z-score [6]	PBM binding z-score [7]	PBM binding z-score [8]	PBM binding z-score [9]	PBM binding z-score [10]	PBM binding z-score [11]	PBM binding z-score [12]	PBM binding z-score [13]	PBM binding z-score [14]	PBM binding z-score [15]	PBM binding z-score [16]	PBM binding z-score [17]	PBM binding z-score [18]
TCGAGTAGGATAGTCGGGGCATTCAGCCAACATA	0.456	-0.749	-1.74	-1.22	-0.949	-0.303	-0.615	-0.363	-0.838	-0.448	-0.402	-0.475	-0.579	0.18	-0.289	0.0302	-0.471	-0.497
ATCTCTAGGTAAATTTCAGTGAAAGATCGATAGA	1.2	1.5	1.22	1.58	0.671	0.0865	0.265	0.745	1.29	-0.125	-0.353	0.0563	0.241	0.179	0.137	0.356	-0.0111	0.034
CCGACTGGGGCAAGGTAACCATAACGCACAGCCA	2.79	2.75	0.115	-0.601	0.0706	-0.546	-0.376	0.0797	0.0514	0.619	0.426	0.417	0.527	-0.495	0.481	0.522	0.219	-0.0983
TAGAGTAGGTTAGGGGCATTCAGAATGGCGTCGA	2.77	3.28	1.38	0.566	1.85	1.08	1.72	0.913	1.66	1.81	1.72	1.16	0.918	0.0146	1.08	1.36	0.85	1.66
CCTCGGAGGAGAGAAGGTCAGAGCTGTCCGCTTT	-0.223	-0.125	-1.3	-1.71	0.917	1.24	-0.114	1.74	-0.103	2.35	2.71	1.89	1.69	-0.424	1.89	1.59	-0.246	-0.0749
CCTCCAAGGTCAAGGTCAGTGAAAGAGACTCGAA	2.84	4.47	0.309	-0.405	3.87	4.83	1.54	5.14	2.11	5.8	5.05	6.52	7.43	3.49	6.09	4.18	3.64	2.98
CCTAGTGGGTCAAGGTCACACACGCTATAGGTAC	6.82	8.11	2.26	1.37	4.57	4.75	1.48	5.41	2.82	4.87	4.58	5.74	6.11	1.58	5.6	4.22	3.74	3.44
TAGCCTAGGTCAGATCGGGCCAGTACACGCTATA	0.552	1.62	-0.751	-0.825	0.487	1.33	-0.37	0.937	-0.817	3.22	2.33	2.85	3.65	-0.269	1.55	4.29	0.126	0.0191
ATCTTTAGGTAAAGATAGTTCAGTGAATGCAAAT	0.996	0.866	1.02	1.16	0.255	1.01	0.329	0.518	1.15	0.913	0.997	0.713	0.798	0.388	0.298	1.23	0.203	0.742
CCAACTAGGTCATCCAGGACAGTGAATACATTGA	7.67	7.53	1.61	1.62	2.3	1.94	1.63	2.35	1.24	3.89	3.44	3.88	4.83	2.49	2.77	3.79	2.61	2.63
CCTACTGGACCAAAAAGGTCATTGATGCCGATAA	1.82	2.46	-0.0112	-0.226	4.04	4.77	2.35	5.09	3.15	3.96	4.26	4.54	4.04	1.08	5.04	3.33	1.43	3.2
GGAAAGAGGGCATTCGAGTTGATAGCATGGCGAT	2.82	1.52	0.272	0.297	0.828	4.41	1.31	1.75	0.298	2.24	1.42	1.81	1.82	2.67	1.32	3.61	-0.358	2.71
AGAATGAGGTTACCAAAGATCAGGGAAACGCTTG	3.53	3.38	1.26	1.04	1.16	1.38	0.241	2.16	-0.326	2.03	0.765	2.19	1.68	1.25	2.57	3.04	0.9	0.1
CCGAGTAGGTTATGGGGCTTTCAGGCAACGGTGA	3.12	2.84	-0.365	-0.667	0.638	-0.191	-0.0344	-0.019	0.153	0.525	0.416	0.0177	0.1	-0.273	0.293	0.519	0.657	0.00532
CGTCAAAGTTCAACTTAGGTAACGTAAAGCACGC	-0.00853	2.1	0.537	0.683	4.03	5.5	4.07	4.61	2.1	5.38	4.13	6.16	6.72	4.76	5.38	5.19	0.769	4.21
